The results in this text go back to PubChem BioAssay.

Values joined by “and” are separate entries in the source; they are usually repeats but may differ in a detail not shown here. Equal values may be shown once. Some compounds were tested as several samples or in several runs, with calls that do not always agree. Active and inactive are the calls of the source.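 The calls were made as follows: active = mean z-score across replicates of 1.96 or higher in either the MELAS or the Rieske mutant cell line; inactive = the rest.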

This assay in a line: survival rescue of mitochondrial mutant cells in low glucose, primary screen, MELAS cybrids, Rieske KO mouse fibroblasts, CellTiter-Glo (AID 1508586).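 Also: test concentration not given here; z relative to plate mean and SD of compound and empty wells.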 As to conditions: MELAS cybrid survival, CellTiter-Glo 48 h, stronger effect = higher value. (ATP-based viability assays read luminescence as a measure of living cells.)
Consider `CC12CC3CC(C)(C1)CC(N)(C3)C2`, for which the z-score was -0.277 (inactive) and -0.613 (inactive).

Regarding `CC(=O)OCC(CCn1cnc2cnc(N)nc21)COC(C)=O`, the z-score is -0.188 (inactive) and -0.285 (inactive) and 0.439 (inactive). Consider `S=c1nc[nH]c2nc[nH]c12`, for which the z-score was 0.0168 (inactive) and 3.92 (active). On to `Oc1c(Cl)cc(Cl)c2cccnc12`, for which the z-score was -0.426 (inactive) and -0.351 (inactive). With `CC1=NS(=O)(=O)c2cc(Cl)ccc2N1` the figure was -0.405 (inactive) and -0.0836 (inactive). With `OC(Cn1cncn1)(Cn1cncn1)c1ccc(F)cc1F` the figure was -0.408 (inactive) and -0.874 (inactive) and -0.724 (inactive); with `NCCc1ccc(O)c(O)c1`, -0.31 (inactive) and 0.319 (inactive); with `CN=C(NC#N)NCCSCc1nc[nH]c1C`, -0.132 (inactive) and 0.533 (inactive) and -0.0775 (inactive).

Take `COc1c(N2CCNC(C)C2)c(F)cc2c(=O)c(C(=O)O)cn(C3CC3)c12` (configuration not stated): the z-score is 0.506 (inactive) and 0.393 (inactive). `CC1COc2c(N3CCN(C)CC3)c(F)cc3c(=O)c(C(=O)O)cn1c23` (configuration not stated): the z-score is -0.837 (inactive) and -0.951 (inactive) and -0.349 (inactive). Turning to `O=C(C1CCCCC1)N1CC(=O)N2CCc3ccccc3C2C1` (configuration not stated), the z-score was -0.396 (inactive) and 0.0285 (inactive) and 0.65 (inactive). With `CCc1cc(C(N)=S)ccn1` the figure was 0.0369 (inactive) and 0.0584 (inactive). Consider `CC1=C(/C=C/C(C)=C/C=C/C(C)=C/C(=O)O)C(C)(C)CCC1`, for which the z-score was -0.0661 (inactive) and 0.992 (inactive).

For the compound `CCCCNc1cc(C(=O)O)cc(S(N)(=O)=O)c1Oc1ccccc1`, the z-score was -0.34 (inactive) and 0.797 (inactive) and -0.227 (inactive). With `O=c1[nH]cnc2[nH]ncc12` the figure was 0.356 (inactive) and -0.148 (inactive) and 0.116 (inactive); with `O=C(O)c1cc(=O)c2c(OCC(O)COc3cccc4oc(C(=O)O)cc(=O)c34)cccc2o1`, 0.0651 (inactive) and -0.552 (inactive); with `CC(C)C(=O)Nc1ccc([N+](=O)[O-])c(C(F)(F)F)c1`, -0.353 (inactive) and 0.314 (inactive) and 0.345 (inactive). With `CC(COc1ccccc1)N(CCCl)Cc1ccccc1` (configuration not stated) the figure was -0.333 (inactive) and -0.71 (inactive) and -0.596 (inactive); with `CCCc1nc2c(C)cc(-c3nc4ccccc4n3C)cc2n1Cc1ccc(-c2ccccc2C(=O)O)cc1`, -0.258 (inactive) and 0.956 (inactive) and -0.424 (inactive); with `CC(=O)CC(c1ccccc1)c1c(O)c2ccccc2oc1=O` (configuration not stated), -0.697 (inactive). With `NS(=O)(=O)c1cc2c(cc1Cl)NCNS2(=O)=O`, the z-score is -0.267 (inactive) and -0.584 (inactive). Turning to `CS(=O)(=O)OCCCCOS(C)(=O)=O`, the z-score is -0.182 (inactive) and -0.283 (inactive). With `CCOC(=O)C1=C(C)NC(C)=C(C(=O)OC)C1c1cccc([N+](=O)[O-])c1` (configuration not stated) the figure was -0.48 (inactive) and 1.38 (inactive) and -0.0841 (inactive); with `COc1ccccc1OCCNCC(O)COc1cccc2[nH]c3ccccc3c12` (configuration not stated), -0.281 (inactive) and 0.201 (inactive) and -0.32 (inactive). With `O=C(O)CCCc1ccccc1` the figure was -0.2 (inactive) and -0.108 (inactive); with `NNCCc1ccccc1`, -0.122 (inactive). With `CC1Cc2ccccc2N1NC(=O)c1ccc(Cl)c(S(N)(=O)=O)c1` (configuration not stated) the figure was -0.244 (inactive) and 0.521 (inactive) and 0.421 (inactive); with `CC(C)Cc1ccc(C(C)C(=O)O)cc1` (configuration not stated), 0.0693 (inactive) and -0.542 (inactive).

Regarding `N[C@@H]1CONC1=O`, the z-score was 0.819 (inactive). Consider `CCN(Cc1ccncc1)C(=O)C(CO)c1ccccc1` (configuration not stated), for which the z-score is 0.0477 (inactive) and 0.409 (inactive) and -0.211 (inactive). `CCCc1cc(=O)[nH]c(=S)[nH]1`: the z-score was -0.276 (inactive) and 0.0359 (inactive). With `O=C(O)c1cccnc1` the figure was -0.357 (inactive) and 0.00203 (inactive).
